Activity calls are given as the source filed them.
Columns and labels:
[1] = adipocyte viability effects, profiling panel, cell-based, 3T3-L1 adipocytes, calcein-AM fluorescence, 48 h, basal (AID 1163); settings: 3T3-L1 adipocytes viability, higher = more signal
[2] = HepG2 cell viability effects, profiling panel, calcein-AM fluorescence, 48 h, basal (AID 1164); settings: higher = more signal
[3] = MM1S cell viability effects, profiling panel, calcein-AM fluorescence, 48 h, basal (AID 1165); settings: higher = more signal;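 also: viability of MM1S multiple myeloma cells under basal unstimulated conditions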
[4] = basal RPMI8226 viability, no added stimulus, profiling panel, cell-based, calcein-AM fluorescence, 48 h, PK04 Diversity Set (AID 1166); settings: RPMI8226 myeloma viability, higher = more signal;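 also: cells grown under basal conditions without added stimulus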
[5] = basal HepG2 mitochondrial membrane potential changes, profiling panel, cell-based, JC-1 fluorescence, 24 h, 100 nL compound (AID 1167); settings: higher = more signal
[6] = basal 3T3-L1 adipocyte mitochondrial potential changes, profiling panel, cell-based, JC-1 fluorescence, 3T3-L1 adipocytes, 24 h, 100 nL compound (AID 1168); settings: JC-1 mitochondrial fluorescence, higher = more signal, called active from +8 up or from −8 down
[7] = basal RPMI8226 mitochondrial membrane potential changes, profiling panel, cell-based, JC-1 fluorescence, 24 h, 100 nL compound (AID 1169); settings: RPMI8226 myeloma, JC-1 mitochondrial potential fluorescence, higher = more signal
[8] = basal MM1S mitochondrial membrane potential changes, profiling panel, cell-based, JC-1 fluorescence, 24 h, 100 nL compound (AID 1170); settings: higher = more signal
[9] = A549 lung cancer cell viability effects, profiling panel, resazurin fluorescence, 24 h, PK04 Diversity Set (AID 1171); settings: higher = more signal, called active from +8 up or from −8 down
[10] = HepG2 liver cancer cell viability effects, profiling panel, resazurin fluorescence, 24 h, PK04 Diversity Set (AID 1172); settings: higher = more signal
[11] = basal S. cerevisiae growth modulation, no modifier, primary screen, OD600, strain BY4716, 24 h, basal condition (AID 1173); settings: OD600, 24 h, higher = more signal, called active from +8 up or from −8 down
[12] = MM1S myeloma cell viability, profiling panel, resazurin fluorescence, basal, 24 h, PK04 Diversity Set (AID 1174); settings: higher = more signal, called active from +8 up or from −8 down;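 also: MM1S multiple myeloma cell line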
[13] = target: Dihydroorotate dehydrogenase (quinone), mitochondrial (Plasmodium falciparum (isolate 3D7)) (UniProt Q08210); assay: PfDHODH enzyme inhibitors, primary screen, biochemical, C-terminal His tag, absorbance 600 nm (AID 1175); settings: DCIP absorbance 600 nm, higher = more signal, called active from +8 up or from −8 down;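 also: recombinant parasite enzyme with a five histidine tag at its C terminus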
Dihydroorotate dehydrogenase (quinone), mitochondrial (Plasmodium falciparum (isolate 3D7)), sequence (Q08210 whole entry, looked up): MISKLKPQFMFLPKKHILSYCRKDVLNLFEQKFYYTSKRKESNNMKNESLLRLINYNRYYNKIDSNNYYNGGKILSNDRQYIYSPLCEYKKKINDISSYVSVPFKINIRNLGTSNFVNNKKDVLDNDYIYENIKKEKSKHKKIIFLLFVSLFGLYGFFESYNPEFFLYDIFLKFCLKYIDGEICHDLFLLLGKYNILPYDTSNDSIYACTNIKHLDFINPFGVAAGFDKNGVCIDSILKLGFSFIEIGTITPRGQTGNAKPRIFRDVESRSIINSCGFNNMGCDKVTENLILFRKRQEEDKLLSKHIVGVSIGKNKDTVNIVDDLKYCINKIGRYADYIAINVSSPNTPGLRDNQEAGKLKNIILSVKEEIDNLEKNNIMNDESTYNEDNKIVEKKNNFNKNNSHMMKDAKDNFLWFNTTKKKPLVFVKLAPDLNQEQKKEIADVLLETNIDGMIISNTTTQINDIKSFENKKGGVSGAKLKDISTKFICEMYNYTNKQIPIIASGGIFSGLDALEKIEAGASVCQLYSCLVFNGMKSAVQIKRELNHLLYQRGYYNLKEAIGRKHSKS

[14] = S. cerevisiae RM11-1a growth modifiers, primary screen, strain RM11-1a, OD600, basal, 24 h (AID 1177); settings: OD600, 24 h, higher = more signal, called active from +8 up or from −8 down;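 also: cultures grown under basal conditions with no added stressor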
[15] = E. coli acrAB mutant growth effects, primary screen, E. coli filamentation inducers, strain DRC39, OD650, 24 h (AID 1178); settings: higher = more signal, called active from +8 up or from −8 down;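 also: growth measured as culture turbidity by optical density at 650 nm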
[16] = E. coli acrAB mutant growth effects, primary screen, E. coli filamentation inducers, strain DRC39, OD650, 48 h (AID 1179);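 also: screen aims at cell division blockers that make cells filament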; settings: E. coli DRC39 delta-acrAB growth, higher = more signal, called active from +8 up or from −8 down
[17] = RPMI8226 myeloma cell viability, profiling panel, resazurin fluorescence, basal, 24 h, PK04 Diversity Set (AID 1180); settings: higher = more signal;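 also: RPMI8826 multiple myeloma cell line at 5000 cells per well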
[18] = target: E3 ubiquitin-protein ligase XIAP (Homo sapiens) (UniProt P98170); assay: XIAP binders, primary screen, biophysical, small-molecule microarray, fluorescence 635 nm (AID 1181); settings: small-molecule microarray binding, higher = more signal;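 also: score merges 667 nm emission and signal to noise over triplicate slides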
E3 ubiquitin-protein ligase XIAP (Homo sapiens), sequence (P98170 whole entry, looked up): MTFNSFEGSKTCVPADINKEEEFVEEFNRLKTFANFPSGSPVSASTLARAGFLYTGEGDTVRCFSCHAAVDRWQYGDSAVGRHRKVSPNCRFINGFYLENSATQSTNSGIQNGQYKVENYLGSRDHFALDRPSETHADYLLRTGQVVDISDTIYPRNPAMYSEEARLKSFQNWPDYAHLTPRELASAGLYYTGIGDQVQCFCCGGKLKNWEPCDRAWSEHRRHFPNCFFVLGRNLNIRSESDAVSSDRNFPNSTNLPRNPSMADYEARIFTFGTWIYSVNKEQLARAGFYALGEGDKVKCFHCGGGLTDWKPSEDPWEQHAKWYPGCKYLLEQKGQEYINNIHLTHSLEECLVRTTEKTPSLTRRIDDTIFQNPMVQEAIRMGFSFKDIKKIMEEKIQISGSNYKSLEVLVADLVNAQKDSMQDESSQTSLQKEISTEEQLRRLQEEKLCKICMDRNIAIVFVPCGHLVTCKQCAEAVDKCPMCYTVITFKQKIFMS

[19] = test system: XIP peptide (Xip251-270) binding; assay: small-molecule binders of XIP peptide, primary screen, biochemical, small-molecule microarray, fluorescence 635/667 nm, 0.1 µg/mL protein (AID 1182); settings: fluorescent protein binding, 635 nm, higher = more signal, called active from +8 up or from −8 down
XIP peptide (Xip251-270) = assay: small-molecule binders of XIP peptide, primary screen, biochemical, small-molecule microarray, fluorescence 635/667 nm, 0.5 µg/mL protein (AID 1183); settings: small-molecule microarray binding, fluorescence 635 nm; higher = more signal

SMILES	z-score [1]	z-score [2]	z-score [3]	z-score [4]	z-score [5]	z-score [6]	z-score [7]	z-score [8]	z-score [9]	z-score [10]	z-score [11]	z-score [12]	composite z-score [13]	z-score [14]	z-score [15]	z-score [16]	z-score [17]	composite z-score [18]	composite z-score [19]	composite z-score (XIP peptide (Xip251-270))
C[N+](C)(C)CCCC[C@@H]1NC(=O)[C@H]2C[C@@H](C(=O)NCCCCCN)[C@@H](c3cccc(OCCO)c3)N2C1=O	2.1	-0.468	-0.433	-0.649	1.31	0.0454 (inactive)	-0.773	0.0601	-0.156 (inactive)	-0.148	-0.26 (inactive)	1.53 (inactive)	-0.407 (inactive)	-0.286 (inactive)	0.222 (inactive)	-0.0647 (inactive)	0.729	-0.163	0.713 (inactive)	0.608
COc1ccc([Si](C)(C)[C@@H]2[C@@H](CC(=O)N3CCC[C@H]3CO)O[C@]3(C(=O)N(Cc4ccc(I)cc4)c4ccccc43)[C@H]2C)cc1	2.59	-2.95	-2.58	-4.35	2.47	1.67 (inactive)	-1.04	-0.818	-2.59 (inactive)	-1.37	-1.91 (inactive)	-2.56 (inactive)	0.413 (inactive)	-0.289 (inactive)	1.66 (inactive)	0.78 (inactive)	-2.59	0.0368	0.564 (inactive)	0.534
C=CCC1(CC=C)C[C@H]2CO[C@H](c3ccc(OC)cc3)N2C1=O	0.683	-0.88	0.347	0.0778	0.872	0.773 (inactive)	-0.245	0.278	0.771 (inactive)	1.01	-4.05 (inactive)	-1.19 (inactive)	0.621 (inactive)	-0.169 (inactive)	1.51 (inactive)	1.03 (inactive)	0.765	-0.323	0.842 (inactive)	0.739
O=C(NCC(F)(F)F)[C@@H]1c2ccccc2C(=O)N(C2Cc3ccccc3C2)[C@H]1c1ccc(CO)cc1	0.752	-0.016	0.557	-1.11	3.1	0.676 (inactive)	0.0903	-0.0546	1.05 (inactive)	0.983	-1.06 (inactive)	1.49 (inactive)	-1.16 (inactive)	-0.763 (inactive)	0.46 (inactive)	0.249 (inactive)	1.61	-0.22	-0.729 (inactive)	-1.33
O=C(NC1CC1)[C@@H]1c2ccccc2C(=O)N(Cc2ccccc2C(F)(F)F)[C@H]1c1ccc(CO)cc1	1.59	0.0356	-0.124	0.702	1.26	0.387 (inactive)	-0.0417	0.65	1.99 (inactive)	0.187	-0.844 (inactive)	1.55 (inactive)	0.209 (inactive)	-0.615 (inactive)	0.487 (inactive)	-0.152 (inactive)	1.98	-0.0848	0.62 (inactive)	0.618
CCOC(=O)C[C@H]1[C@H](OC(=O)Cc2ccc3c(c2)OCO3)[C@@H](NC(=O)c2ccc3ccccc3c2)c2cc(OCCCO)ccc2N1C(=O)c1ccc2ccccc2n1	0.898	1.94	-0.144	0.934	2.77	3.13 (inactive)	0.319	1.64	1.09 (inactive)	1.36	-1.73 (inactive)	-0.0816 (inactive)	0.623 (inactive)	-4.07 (inactive)	1.23 (inactive)	0.0331 (inactive)	-0.375	0.128	0.467 (inactive)	-0.275
Cc1ccc(N2C(=O)c3ccccc3[C@](C)(C(=O)NCC(F)(F)F)[C@@H]2c2ccc(CO)cc2)nc1	1.45	0.529	-0.436	-1.45	-0.106	-0.603 (inactive)	0.54	1.04	0.451 (inactive)	0.125	-1.08 (inactive)	1.57 (inactive)	0.534 (inactive)	0.216 (inactive)	0.24 (inactive)	0.536 (inactive)	1.4	0.0506	-0.0838 (inactive)	-0.964
O=C1O[C@@H](c2ccccc2)[C@@H](c2ccccc2)N2[C@@H](c3ccc(OCCO)cc3)[C@]3(C(=O)Nc4ccc(C#CC5(O)CCCCCC5)cc43)[C@@H](C(=O)NC[C@H](O)c3ccccc3)[C@H]12	1.71	0.394	-0.987	0.208	-1.7	0.548 (inactive)	-0.535	-0.197	0.883 (inactive)	0.18	0.842 (inactive)	0.786 (inactive)	0.935 (inactive)	2.1 (inactive)	1.06 (inactive)	1.12 (inactive)	0.966	-0.304	0.673 (inactive)	0.819
Cc1ccc(S[C@]2(C(=O)NC3CC3)CC(=O)N(Cc3ccccc3C(F)(F)F)[C@@H]2c2ccc(CO)cc2I)cc1	0.421	-0.4	-2.65	-2.11	1.44	0.525 (inactive)	-0.513	-0.93	0.149 (inactive)	0.436	-8 (inactive)	-1.93 (inactive)	-2.6 (inactive)	-2.07 (inactive)	0.413 (inactive)	0.303 (inactive)	-1.84	-0.29	0.0437 (inactive)	-0.811
